Screening results (PubChem BioAssay)
Shiga inhibitor: inhibitors of Shiga toxin in Vero cells; Vero cells, Shiga toxin protein synthesis inhibition reporter; inhibition, % at 38.7 µM; 9.2% of 290,000 active; in the data active means inhibition mostly above about 28%, no sharp cut-off; inactive means mostly below about 43%
Giardia FBPA inh: blocks Giardia fructose-bisphosphate aldolase activity; A8B2U2; purified Giardia FBPA; Potency, µM (titrated, usually from 59.6 µM), usual class: inhibitors; 0.71% of 290,000 active; AID 2451; further: nearly all actives have a fitted effect of over 55% in size
Target sequence (A8B2U2 whole entry, looked up): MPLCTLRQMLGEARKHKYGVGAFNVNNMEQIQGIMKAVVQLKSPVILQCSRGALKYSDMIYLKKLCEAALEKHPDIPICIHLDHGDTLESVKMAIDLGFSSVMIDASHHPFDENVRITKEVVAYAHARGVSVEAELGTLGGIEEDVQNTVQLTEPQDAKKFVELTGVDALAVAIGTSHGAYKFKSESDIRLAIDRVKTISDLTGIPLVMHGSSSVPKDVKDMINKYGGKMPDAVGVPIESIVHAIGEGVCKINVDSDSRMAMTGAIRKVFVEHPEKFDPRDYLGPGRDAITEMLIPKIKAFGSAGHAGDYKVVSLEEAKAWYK
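40 nM FBPA preincubated 10 min at RT with compound (up to 57.5 uM final), then substrate plus GAPDH/TPI/NAD/arsenate coupling and diaphorase/resazurin added. Fluorescence read after 20 min at RT, 525/598 nm.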
Cycloheximide cs: counter-screen hit for Shiga toxin inhibitors, cycloheximide; cell reporter, cycloheximide protein synthesis inhibition counterscreen; max response, %; 12% of 300,000 active; AID 2314; in the data active means max response mostly above about 13%, no sharp cut-off; inactive means mostly below about 14%; further: read at 38.3 µM for the half of the compounds with a filed dose
LmPK inh: blocks Leishmania mexicana pyruvate kinase activity. 0.37% of 290,000 active. purified LmPK, Kinase-Glo ATP luminescence, 1 h. Q27686. AID 1721. Potency, µM (titrated, usually from 57.5 µM), hits mostly inhibitors
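Purified LmPK (0.1 nM) with 0.5 mM PEP and 0.1 mM ADP in imidazole buffer pH 7.2 with MgCl2/KCl, 1 h at room temperature. ATP formed was read by luciferase luminescence and normalized to no-enzyme and uninhibited controls.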
NS1 function inh: influenza NS1 inhibition; Potency, µM (top dose mostly 46.1 µM); 0.4% of 270,000 active; AID 2326; calls by dose curve; further: actives are rising curves; nearly all actives have a fitted effect of over 50% in size
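OD600 was taken as the measure of yeast growth restored by compound in an NS1-expressing S. cerevisiae strain. Cells had been washed out of glucose medium and diluted 1:100 into galactose -URA medium, pH 6.0.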
Numbers stand for hits; - = inactive; ? = inconclusive; . = no result shown. Most compounds without a hit are left out; they make up all but 14% or so of the library. Unless noted, the call rests on the fitted dose curve; in most records, active means well fitted curve in the direction sought with a large enough effect; inconclusive means small, poorly fitted or top-dose-only effect, or another doubt; inactive means no such curve, though single readings can be large; an effect the other way counts as inactive or inconclusive.

SMILES	Shiga inhibitor	Giardia FBPA inh	Cycloheximide cs	LmPK inh	NS1 function inh
COc1ccc(/C=N/Nc2ncc(-c3ccccc3)cn2)c(OC)c1	-	-	-	-	-
Cc1cc2sc(NC(=O)c3ccco3)nc2cc1Cl	79.4	-	70.6	-	-
O=C(Nc1ccccc1[N+](=O)[O-])c1cccc(N2C(=O)CCC2=O)c1	-	-	-	-	-
N[C@@H](CO)C(=O)O	.	-	.	.	.
COc1cc(-c2nc(-c3cccnc3)no2)cc(OC)c1OC	-	-	-	-	-
O=C(Nc1ccccn1)c1ccc(Br)c(S(=O)(=O)N2CCCC2)c1	50.3	-	33.9	-	-
Cc1cccc(N(C(=O)c2snc(C(N)=O)c2N)C(C(=O)NCC2CCCO2)c2ccc(N(C)C)cc2)c1C (stereo unspecified)	-	-	-	-	-
COc1ccc(CNc2nc(-c3ccc(N(C)C)cc3)nc3ccccc23)c(OC)c1	.	17.7µM	.	.	.
C/C(=N\OCc1nc2ccccc2c(=O)n1/N=C/c1cc([N+](=O)[O-])ccc1O)c1ccccc1	45.5	-	18.1	-	-
COc1ccc(/C=N/Nc2ncccc2[N+](=O)[O-])c(OC)c1	50.9	-	-	25.1µM	.
CCOC(=O)c1oc2ccc(CNC(C)(C)C)c(Cl)c2c1C	27.3	-	16.0	-	-
O=C(N/N=C/c1ccc(F)cc1)c1cccc(NC(=O)c2ccccc2Cl)c1	36.4	-	20.5	-	-
CN(C)Cc1ccc(C(C)(C)C)cc1-c1cc(C(C)(C)C)ccc1CN(C)C	.	.	.	.	-
O=[N+]([O-])c1cccc(N/N=C/c2cccc(O)c2O)c1	85.3	?	39.8	-	.
CC(C)(C)NS(=O)(=O)c1ccc(NC(=O)CS(=O)(=O)Cc2ccccc2)cc1	-	.	-	-	-
CCCCCCCNC(=O)C1(CC2CC(c3cccc(Br)c3)=NO2)CCNCC1 (stereo unspecified)	32.6	-	8.2	-	-
O=[N+]([O-])c1ccc(O)c(/C=N/Nc2ccccc2Cl)c1	68.8	-	39.6	-	.
COc1ccc(C(=O)Nc2nc3ccccc3[nH]2)cc1	-	-	-	?	-
Cc1ccc(N(C)S(=O)(=O)c2cccc(C(=O)Nc3nc4ccccc4[nH]3)c2)cc1	39.0	-	36.1	-	?
O=C(CCN1C(=O)C2C3CCC(C3)C2C1=O)Nc1ccc([N+](=O)[O-])cc1 (stereo unspecified)	-	-	-	-	.
Cc1nn(CCCC(=O)NCc2ccc(F)cc2)c(=O)c2nccn12	-	-	-	-	-
COc1cccc(-c2nc(-c3ccccn3)no2)c1	-	.	-	12.6µM	-
Cc1ccc(SCc2c(-c3ccccc3)nn(C)c2Cl)cc1	-	-	-	-	-
COc1ccc(NC(=O)CCN2C(=O)[C@@H]3[C@H](C2=O)[C@H]2C=C[C@@H]3C2)cc1	-	-	-	-	-
CCOC(=O)N1CCN(CCCc2ccccc2)CC1	-	?	-	-	-
SMILES	Shiga inhibitor	Giardia FBPA inh	Cycloheximide cs	LmPK inh	NS1 function inh
COC(=O)Cn1c2ccc(C)cc2c2nc3ccccc3nc21	-	-	-	-	-
Cc1c(NC(=O)c2ccc(NS(=O)(=O)c3ccccc3)cc2)c(=O)n(-c2ccccc2)n1C	-	-	-	-	-
c1ccc2c(N3CCNCC3)nsc2c1	-	-	15.7	-	-
O=C(Nc1nc2ccccc2[nH]1)c1cccc(Br)c1	82.3	-	20.0	-	-
O=[N+]([O-])c1cccc(/C=N\Nc2ccc3ccccc3n2)c1O	.	.	.	.	-
O=[N+]([O-])c1ccccc1N/N=C/c1cccc(O)c1O	115.2	-	29.8	?	-
COc1cccc(-c2noc(N)c2C#N)c1	-	-	17.2	-	-
Cc1ccc(-c2nc3ccccc3c(=O)n2CCCN2CCOCC2)cc1	53.6	-	-	-	-
CC(C)CN(C(=O)c1ccc(=O)n(C)n1)c1nc2ccccc2s1	-	-	15.1	-	-
COc1ccccc1N1CCN(/N=C/c2ccc([N+](=O)[O-])cc2)CC1	-	-	21.2	-	-
O=[N+]([O-])c1ccccc1N/N=C\c1ccccc1F	50.9	-	48.3	?	-
COc1cc(S(C)=O)ccc1-c1nc2ncccc2[nH]1 (stereo unspecified)	.	-	.	.	.
Cc1ccc(NC(=O)CCN2C(=O)C3C4CCC(C4)C3C2=O)cc1[N+](=O)[O-] (stereo unspecified)	-	-	-	-	-
C/C(=N\OCc1nc2ccccc2c(=O)n1/N=C/c1cc(C)cc([N+](=O)[O-])c1O)c1ccccc1	-	-	21.0	-	-
COc1ccc(-c2nc(-c3cccnc3)no2)cc1OC	46.9	-	39.1	-	-
CN(C)c1cccc(C(=O)Nc2nc3ccccc3[nH]2)c1	-	-	15.0	-	-
COc1ccccc1NC1=C(Cl)C(=O)N(C2CCCCC2)C1=O	-	-	-	-	-
O=C(c1ccc2oc(CCCc3ccccc3)nc2c1)N1CCCCC1CO (stereo unspecified)	54.6	.	37.6	-	-
CCc1nnc(SCC(=O)Nc2nc(C)c(C(=O)N(C)C)s2)n1CC	-	.	-	-	-
COc1ccc(C(=O)N[C@H](C(=O)Nc2nc3ccccc3[nH]2)C(C)C)cc1	75.7	-	36.7	-	.
Cc1ccccc1NC1=C(Cl)C(=O)N(C2CCCCC2)C1=O	-	-	12.7	-	-
Cc1ccc(SCc2nn(C)c(Cl)c2C=O)cc1	57.4	-	42.4	-	.
CCOC(=O)c1oc2cccc(OC(C)=O)c2c1C	68.0	-	39.4	-	-
Cn1c2ccc(F)cc2c2nc3ccccc3nc21	-	-	-	-	-
N#Cc1ccc(N/N=C/c2ccccc2)c([N+](=O)[O-])c1	-	-	-	-	.
SMILES	Shiga inhibitor	Giardia FBPA inh	Cycloheximide cs	LmPK inh	NS1 function inh
O=C([O-])[C@@H]1[O][Sb+]([O][Sb+]2[O][C@H]([C@H](O)CO)[C@H](O)[C@H](C(=O)[O-])[O]2)[O][C@H]([C@H](O)CO)[C@@H]1O	-	-	-	.	.
CCOC(=O)CNC(=O)Cn1cnc2c(nnn2-c2cccc(OC)c2)c1=O	-	-	-	-	-
COc1c(Cl)cnn(-c2ccc(Cl)c(Cl)c2)c1=O	-	-	-	-	.
COc1ccc(NC(=O)C(c2cc3c(cc2[N+](=O)[O-])OCO3)N(C)c2ccccc2)cc1 (stereo unspecified)	-	-	19.3	-	-
CCOC(=O)c1oc2ccc(Cl)cc2c1NC(C)=O	-	-	-	-	.
COc1cc2nc(NC(=O)c3ccco3)sc(=O)c2cc1OC	-	-	-	-	-
COc1ccc(/C=N/NC(=O)c2cccc(NC(=O)c3ccccc3Cl)c2)cc1	-	-	49.5	-	-
COc1cc2ccccc2cc1-c1nnc(COc2ccccc2)o1	-	-	-	-	-
COc1nc2ccc(C)cc2cc1-c1noc(-c2cccnc2)n1	-	-	-	-	-
Cc1ccc2c(c1)c1nc3ccccc3nc1n2CCN1CCOCC1	-	-	10.9	-	-
